Results taken from PubChem BioAssay (EPA / NIEHS).
Values joined by “and” are separate entries in the source; they are usually repeats but may differ in a detail not shown here. Identical values can stand only once. Active and inactive are the calls of the source. The calls were made as follows: active = hit-call score of the fitted dose curve at least 0.9, where 1 is the maximum; inactive = score below 0.9.

Legend:
[1] = ATG_GLI_CIS: Attagene CIS-FACTORIAL HepG2 Assay for human Zinc Finger Protein GLI1 (AID 2282945); settings: HepG2, Attagene cis-factorial reporter mRNA, GLI element; actives raise or lower the signal
Outline: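 Transiently transfected HepG2 cells report endogenous transcription factor activity via cis-element-driven reporter units. After 24 h compound exposure, reporter mRNA was measured by RT-PCR with capillary electrophoresis; bidirectional fitting against DMSO baseline.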

[2] = molecular target: Heat shock factor protein 1 (Homo sapiens) (UniProt Q00613); test: ATG_HSE_CIS: Attagene CIS-FACTORIAL HepG2 Assay for human Heat Shock Transcription Factor 1 (HSE) (AID 2282953); settings: HepG2 HSE cis-reporter, Attagene RNA transcription; actives raise or lower the signal
Heat shock factor protein 1 (Homo sapiens), sequence (Q00613 whole entry, looked up, the tested form may be a part): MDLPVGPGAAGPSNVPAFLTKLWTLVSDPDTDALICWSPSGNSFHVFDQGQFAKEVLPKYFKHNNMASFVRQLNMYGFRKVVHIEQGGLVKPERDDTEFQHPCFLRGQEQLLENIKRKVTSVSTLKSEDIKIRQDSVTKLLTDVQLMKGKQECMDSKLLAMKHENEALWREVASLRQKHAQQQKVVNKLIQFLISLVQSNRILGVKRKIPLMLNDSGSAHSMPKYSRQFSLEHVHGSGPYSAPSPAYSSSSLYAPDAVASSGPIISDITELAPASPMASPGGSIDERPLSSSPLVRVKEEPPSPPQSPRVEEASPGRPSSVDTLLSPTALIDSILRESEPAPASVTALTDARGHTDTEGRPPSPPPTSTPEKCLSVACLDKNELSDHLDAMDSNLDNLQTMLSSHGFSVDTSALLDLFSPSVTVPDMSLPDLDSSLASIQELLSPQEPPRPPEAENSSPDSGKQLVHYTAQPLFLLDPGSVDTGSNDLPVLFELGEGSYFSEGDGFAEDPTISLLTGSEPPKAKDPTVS
Outline: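 Endogenous transcription factor activity captured via cis-promoter reporter units transfected into HepG2; treatment lasted 24 h. Fluorescence intensity of reporter fragments analysed with bidirectional curve fitting, DMSO baseline.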

[3] = read-out: Monokine induced gamma interferon (MIG), CXCL9 (gene 4283); test: BSK_hDFCGF_MIG: BioMAP Diversity Plus: hDFCGF Assay for Monokine induced gamma interferon (MIG) Biomarker Activity (AID 2283063); settings: primary human foreskin fibroblasts; actives raise or lower the signal
Outline: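 Chemicals were added to primary human foreskin fibroblast cultures, which were sampled 24 h later. MIG levels were then quantified by ELISA and responses fitted in both directions relative to DMSO.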

[4] = read-out: Matrix Metallopeptidase 1 (MMP1), MMP1 (gene 4312); test: BSK_hDFCGF_MMP1: BioMAP Diversity Plus: hDFCGF Assay for Matrix Metallopeptidase 1 (MMP1) Biomarker Activity (AID 2283064); settings: primary human foreskin fibroblasts; actives raise or lower the signal
Outline: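 Primary human foreskin fibroblasts exposed to chemicals for 24 h; MMP1 measured by ELISA. Cytotoxicity tracked by SRB staining in parallel cultures; bidirectional fit relative to DMSO.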

[5] = read-out: Plasminogen activator inhibitor-1 (PAI1), SERPINE1 (gene 5054); test: BSK_hDFCGF_PAI1: BioMAP Diversity Plus: hDFCGF Assay for Plasminogen activator inhibitor-1 (PAI1) Biomarker Activity (AID 2283066); settings: primary human foreskin fibroblasts; actives raise or lower the signal
Outline: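 Human foreskin fibroblast primary cells, 24 h chemical exposure; PAI-1 measured by ELISA. Bidirectional fitting relative to DMSO; parallel cultures stained with SRB for total protein to flag overt cytotoxicity.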

[6] = read-out: Interferon-gamma inducible Protein 10 (IP10), CXCL10 (gene 3627); test: BSK_KF3CT_IP10: BioMAP Diversity Plus: KF3CT Assay for Interferon-gamma inducible Protein 10 (IP10) Biomarker Activity (AID 2283068); settings: primary human keratinocytes with fibroblasts; actives raise or lower the signal
Outline: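 ELISA read-out of IP-10 after 24 h chemical dosing of human skin primary co-culture (keratinocytes, foreskin fibroblasts). Gain or loss of signal relative to DMSO, bidirectional curve fit.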

[7] = BSK_KF3CT_SRB: Viability Assessment in the BioMAP Diversity Plus: KF3CT Assay (AID 2283069); settings: primary human keratinocytes with fibroblasts;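 also: total protein by sulforhodamine B staining as a cytotoxicity measure; read 24 h after compound addition; fitted for both signal gain and loss against DMSO baseline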
Outline: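 Human keratinocyte and foreskin fibroblast co-culture exposed to chemical for 24 h. Total protein measured in parallel cultures by 0.1% sulforhodamine B staining after 10% TCA fixation, read at 560 nm; bidirectional fit relative to DMSO.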

[8] = read-out: Interleukin-1 alpha (IL1a), IL1A (gene 3552); test: BSK_KF3CT_IL1a: BioMAP Diversity Plus: KF3CT Assay for Interleukin-1 alpha (IL1a) Biomarker Activity (AID 2283070); settings: primary human keratinocytes with fibroblasts; actives raise or lower the signal
Outline: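 Primary human keratinocyte plus foreskin fibroblast co-culture, dosed and measured at 24 h in 96-well plates. IL-1a level quantified by ELISA; bidirectional fit relative to DMSO.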

[9] = read-out: TIMP metallopeptidase inhibitor 2 (TIMP2), TIMP2 (gene 7077); test: BSK_KF3CT_TIMP2: BioMAP Diversity Plus: KF3CT Assay for TIMP metallopeptidase inhibitor 2 (TIMP2) Biomarker Activity (AID 2283071); settings: primary human keratinocytes with fibroblasts; actives raise or lower the signal
Outline: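 Co-culture of human primary keratinocytes and foreskin fibroblasts, measured 24 h after chemical dosing. TIMP-2 quantified by ELISA and fitted in both directions relative to DMSO. Cytotoxicity checked in parallel cultures by SRB total-protein staining.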

[10] = read-out: Matrix Metallopeptidase 9 (MMP9), MMP9 (gene 4318); test: BSK_KF3CT_MMP9: BioMAP Diversity Plus: KF3CT Assay for Matrix Metallopeptidase 9 (MMP9) Biomarker Activity (AID 2283074); settings: primary human keratinocytes with fibroblasts; actives raise or lower the signal;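 as to AC50: MMP9 protein level quantified by ELISA in the co-culture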
Outline: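 Human keratinocyte and foreskin fibroblast co-culture exposed to chemicals for 24 h; MMP9 biomarker measured by ELISA, bidirectional fitting relative to DMSO; cytotoxicity tracked by SRB total protein staining in parallel cultures.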

[11] = read-out: urokinase plasminogen activator (uPA), PLAU (gene 5328); test: BSK_KF3CT_uPA: BioMAP Diversity Plus: KF3CT Assay for urokinase plasminogen activator (uPA) Biomarker Activity (AID 2283075); settings: primary human keratinocytes with fibroblasts; actives raise or lower the signal
Outline: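 Primary human keratinocyte/foreskin fibroblast co-culture exposed to chemical; uPA measured by ELISA at 24 h. Bidirectional fit versus DMSO, with parallel SRB total-protein staining for cytotoxicity.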

[12] = BSK_LPS_SRB: Viability Assessment in the BioMAP Diversity Plus: LPS Assay (AID 2283079); settings: primary human HUVEC with PBMC;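 also: total protein by sulforhodamine B absorbance as a cytotoxicity measure; measured one day after compound addition; fitted in both directions against DMSO so loss or gain of signal counts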
Outline: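 Readout is SRB absorbance at 560 nm (0.1% stain, TCA-fixed parallel cultures) as a total-protein cytotoxicity measure. Cells: primary human umbilical vein endothelium plus peripheral blood mononuclear cells, 24 h after chemical exposure; DMSO served as baseline.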

[13] = read-out: Tumor necrosis factor (Homo sapiens) (UniProt P01375); test: BSK_LPS_TNFa: BioMAP Diversity Plus: LPS Assay for Tumour Necrosis Factor alpha (TNFa) Biomarker Activity (AID 2283085); settings: primary human HUVEC with PBMC; actives raise or lower the signal
Outline: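 Human umbilical vein endothelial cells co-cultured with PBMC and stimulated with LPS. TNFa was measured by ELISA 24 h after chemical dosing, fitted bidirectionally relative to DMSO.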

[14] = read-out: Vascular cell adhesion molecule 1 (VCAM1), VCAM1 (gene 7412); test: BSK_LPS_VCAM1: BioMAP Diversity Plus: LPS Assay for Vascular cell adhesion molecule 1 (VCAM1) Biomarker Activity (AID 2283086); settings: primary human HUVEC with PBMC; actives raise or lower the signal
Outline: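 Human umbilical vein endothelial cells co-cultured with PBMC and stimulated with LPS; VCAM-1 measured by ELISA 24 h after dosing. Bidirectional curve fitting against DMSO baseline; cytotoxicity tracked in parallel by SRB total-protein staining.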

[15] = read-out: CD38, CD38 (gene 952); test: BSK_SAg_CD38: BioMAP Diversity Plus: SAg Assay for CD38 Biomarker Activity (AID 2283087); settings: primary human HUVEC with PBMC; actives raise or lower the signal
Outline: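 Human HUVEC plus PBMC co-culture stimulated with superantigen; CD38 measured by ELISA 24 h after chemical dosing. Fluorescence read-out, bidirectional fit against DMSO; cytotoxicity tracked in parallel by SRB and Alamar Blue.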

[16] = read-out: Monocyte Chemoattractant Protein-1 (MCP1), CCL2 (gene 6347); test: BSK_SAg_MCP1: BioMAP Diversity Plus: SAg Assay for Monocyte Chemoattractant Protein-1 (MCP1) Biomarker Activity (AID 2283090); settings: primary human HUVEC with PBMC; actives raise or lower the signal
Outline: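 MCP-1 levels in the endothelial–PBMC SAg co-culture were quantified by ELISA at 24 h post-dosing; both increases and decreases versus DMSO scored. Cytotoxicity monitored by SRB total protein in parallel cultures.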

[17] = read-out: E-selectin (Homo sapiens) (UniProt P16581); test: BSK_SAg_Eselectin: BioMAP Diversity Plus: SAg Assay for Eselectin Biomarker Activity (AID 2283091); settings: primary human HUVEC with PBMC; actives raise or lower the signal
Outline: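 Co-culture: HUVEC + PBMC. Dose compound; 24 h. ELISA for E-selectin. Bidirectional fit vs DMSO.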

[18] = read-out: Monokine induced gamma interferon (MIG), CXCL9 (gene 4283); test: BSK_SAg_MIG: BioMAP Diversity Plus: SAg Assay for Monokine induced gamma interferon (MIG) Biomarker Activity (AID 2283092); settings: primary human HUVEC with PBMC; actives raise or lower the signal
Outline: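 Endothelial cells and PBMC were co-cultured, exposed to test chemicals, and sampled 24 h later. MIG was measured by ELISA, and responses were fitted in both directions relative to DMSO.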

[19] = read-out: Interleukin-8 (IL8), CXCL8 (gene 3576); test: BSK_SAg_IL8: BioMAP Diversity Plus: SAg Assay for Interleukin-8 (IL8) Biomarker Activity (AID 2283094); settings: primary human HUVEC with PBMC; actives raise or lower the signal
Outline: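 Human umbilical vein endothelial cells co-cultured with PBMC, stimulated with superantigen; IL-8 measured by ELISA 24 h after chemical dosing. Bidirectional fitting versus DMSO; SRB staining in parallel cultures tracks cytotoxicity.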

[20] = BSK_SAg_Proliferation: Cell Proliferation Assessment in the BioMAP Diversity Plus: SAg Assay (AID 2283095); settings: primary human HUVEC with PBMC
Outline: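 Human umbilical vein endothelial cells co-cultured with PBMC; sulforhodamine B total-protein staining (0.1% SRB after 10% TCA fixation, absorbance 560 nm) at 96 h in sub-confluent culture. Fitted bidirectionally against DMSO.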

Measured: AC50

Tumor necrosis factor (Homo sapiens), sequence (P01375 whole entry, looked up): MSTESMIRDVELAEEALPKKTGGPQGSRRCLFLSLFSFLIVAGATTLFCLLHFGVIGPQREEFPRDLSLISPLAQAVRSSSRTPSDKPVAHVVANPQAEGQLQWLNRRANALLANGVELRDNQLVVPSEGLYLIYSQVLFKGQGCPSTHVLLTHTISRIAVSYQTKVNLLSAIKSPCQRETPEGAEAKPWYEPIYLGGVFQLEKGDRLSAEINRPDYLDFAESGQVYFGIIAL
E-selectin (Homo sapiens), sequence (P16581 whole entry, looked up): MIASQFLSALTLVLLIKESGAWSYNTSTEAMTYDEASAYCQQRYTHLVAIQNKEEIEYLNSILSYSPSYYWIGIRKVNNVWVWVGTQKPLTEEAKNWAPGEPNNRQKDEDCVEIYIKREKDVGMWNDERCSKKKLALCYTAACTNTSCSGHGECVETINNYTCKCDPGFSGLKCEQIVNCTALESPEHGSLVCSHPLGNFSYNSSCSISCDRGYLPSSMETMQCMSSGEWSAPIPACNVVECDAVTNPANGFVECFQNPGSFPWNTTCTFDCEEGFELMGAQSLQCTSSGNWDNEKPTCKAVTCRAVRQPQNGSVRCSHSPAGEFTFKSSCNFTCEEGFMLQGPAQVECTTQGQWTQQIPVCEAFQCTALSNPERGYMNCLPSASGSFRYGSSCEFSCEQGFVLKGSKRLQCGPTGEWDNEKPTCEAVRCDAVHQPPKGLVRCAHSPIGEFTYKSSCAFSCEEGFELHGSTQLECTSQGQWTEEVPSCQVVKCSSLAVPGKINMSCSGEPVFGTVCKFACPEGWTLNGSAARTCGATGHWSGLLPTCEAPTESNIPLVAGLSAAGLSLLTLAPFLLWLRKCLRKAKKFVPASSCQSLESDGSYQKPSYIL

C[Si](C)(C)O[Si](C)(C)O[Si](C)(C)C
inactive: [1] | [2]

COc1cc(CNC(=O)CCCC/C=C/C(C)C)ccc1O
inactive: [3] | [4] | [5] | [6] | [7] | [8] | [9] | [10] | [11] | [12] | [13] | [14] | [15] | [16] | [17] | [18] | [19] | [20]

CC[N+](CC)(CC(=O)Nc1c(C)cccc1C)Cc1ccccc1
inactive: [1] | [3] | [4] | [5] | [6] | [7] | [8] | [9] | [10] | [11] | [12] | [13] | [14] | [15] | [16] | [17] | [18] | [19] | [20]

CCCN[C@H]1CCc2nc(N)sc2C1
inactive: [2]

COc1ccc2ccccc2c1
inactive: [1] | [2]

CCCCCC[C@@H](O)C/C=C\CCCCCCCC(=O)O
inactive: [1]
active: [2] 187 µM

O=[N+]([O-])c1cc(S(=O)(=O)Nc2ccccc2)ccc1Nc1ccccc1
active: [3] 31 µM and 31.3 µM | [4] 30.9 µM and 36.7 µM | [5] 26.6 µM and 25.4 µM | [6] 30.2 µM and 32.4 µM | [7] 34.6 µM | [8] 31 µM and 32.2 µM | [9] 32.6 µM and 30.4 µM | [10] 31.5 µM and 29.5 µM | [11] 32.8 µM and 32.9 µM | [12] 31.1 µM and 28.7 µM | [13] 5.14 µM and 5.08 µM | [14] 13.6 µM and 12.6 µM | [15] 25 µM and 26 µM | [16] 28.5 µM and 28.6 µM | [17] 12.1 µM and 19.5 µM | [18] 34.1 µM and 35.3 µM | [19] 20 µM and 14.4 µM | [20] 15 µM and 25.7 µM

CCCCCCCCCC/C=C/C1CC(=O)OC1=O (centres undefined)
active: [10] 27.7 µM
inactive: [1] | [2] | [3] | [4] | [5] | [6] | [7] | [8] | [9] | [11] | [12] | [13] | [14] | [15] | [16] | [17] | [18] | [19] | [20]

Oc1cccc2ccccc12
inactive: [2] | [3] | [4] | [5] | [6] | [7] | [8] | [9] | [10] | [11] | [12] | [13] | [14] | [15] | [16] | [17] | [18] | [19]
active: [20] 3.97 µM

OC(C(F)(F)F)(C(F)(F)F)C(O)(C(F)(F)F)C(F)(F)F
active: [3] 30 µM | [5] 33.1 µM and 33.8 µM | [6] 48.7 µM and 47.2 µM | [7] 46.9 µM and 58.2 µM | [8] 52.7 µM and 54 µM | [9] 50.7 µM and 51.8 µM | [10] 43 µM and 46.1 µM | [12] 30.3 µM and 24.3 µM | [14] 21.9 µM and 28.8 µM | [15] 34.1 µM and 21.9 µM | [16] 43.3 µM and 40.8 µM | [17] 23.3 µM and 22.9 µM | [18] 50.6 µM and 49.6 µM | [19] 30 µM and 21.4 µM | [20] 22.9 µM and 36.4 µM
inactive: [4] | [11] | [13]

O=S(=O)(O)c1cccc2ccccc12
inactive: [1] | [2]

CCCCC(CC)COC(=O)C=Cc1ccc(OC)cc1 (centres undefined)
inactive: [4] | [5] | [6] | [7] | [8] | [9] | [10] | [11] | [13] | [14] | [18]
active: [3] 12 µM and 10.2 µM | [12] 32.1 µM and 36.7 µM | [15] 28.5 µM and 20 µM | [16] 31.7 µM and 32.3 µM | [17] 25.9 µM and 18.8 µM | [19] 23.5 µM and 36.7 µM | [20] 34.9 µM and 37.8 µM
